# Screens deposited in PubChem BioAssay by several laboratories.
# The list is not random: actives were taken first. Their share in the collection is about 2.5%.
# Efflux pump mplx: inhibitors of Candida efflux pumps in yeast, primary screen, S. cerevisiae, Nile Red, multiplex; S. cerevisiae Candida pump triplex; inhibition, % at 10 µM; hit rate 0.44% among 330,000; AID 485275, 2010;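 active means plate passing quality check with inhibition over a set limit, or well fluorescence over plate mean plus 4 SD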;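 further: Nile Red retained in pooled yeast measured as flow cytometry median fluorescence; higher means more Nile Red kept so more efflux inhibition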
# ATG4B inhibitor: ATG4B protease inhibitors, primary screen, biochemical, fluorescence, uHTS | inhibition, % at 8.33 µM | ATG4B cleavage of LC3-PLA2, NBD-HPC fluorescence, 1 h | Cysteine protease ATG4B (Homo sapiens), Q9Y4P1 | hit rate 0.51% among 340,000; in the data active means inhibition above about 40%
# Target sequence (Q9Y4P1 whole entry, looked up): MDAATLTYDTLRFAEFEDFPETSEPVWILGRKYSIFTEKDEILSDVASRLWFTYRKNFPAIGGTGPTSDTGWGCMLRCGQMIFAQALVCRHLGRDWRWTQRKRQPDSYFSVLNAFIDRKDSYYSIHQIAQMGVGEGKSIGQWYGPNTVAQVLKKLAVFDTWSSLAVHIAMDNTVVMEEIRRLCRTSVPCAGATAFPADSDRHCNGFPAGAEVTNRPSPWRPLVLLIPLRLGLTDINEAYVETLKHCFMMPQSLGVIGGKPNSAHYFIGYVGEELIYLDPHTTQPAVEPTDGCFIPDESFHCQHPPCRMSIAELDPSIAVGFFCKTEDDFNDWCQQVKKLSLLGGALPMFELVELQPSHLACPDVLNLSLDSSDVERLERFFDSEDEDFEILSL
# SUMO Mot1 rescue: yeast Mot1-301 growth rescue at high temperature, primary screen, SUMOylation pathway inhibitor project, S. cerevisiae, ATP luminescence, 38.5C | S. cerevisiae Mot1-301 growth rescue; percent above DMSO median, 100 means doubled | AID 2716, 2010 | growth rescue, % at 18.8 µM | hit rate 1% among 320,000;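 active means every valid replicate shows activation above 250% relative to neutral control wells; inactive means the rest, any valid replicate at or below 250%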
# V-ATPase pHluor: regulators of yeast V-ATPase proton pumping, primary screen, pHLuorin cytosolic pH fluorescence; S. cerevisiae; AID 504577, 2011; hit rate 0.37% among 350,000; response, % at 10 µM; in the data active means response mostly above about 7.3%, no sharp cut-off; inactive means mostly below about 5.4%; further: actives read high
# AI-2 QS mod: Vibrio harveyi AI-2 quorum sensing modulators, primary screen, JMH597 strain, luminescence/OD600 ratio; Vibrio harveyi JMH597 AI-2 luminescence/OD600 ratio, 9 h; hits give low values; strain lacks LuxN and CqsS sensors; 0 = neutral-control median; activity change, % at 7.5 µM; hit rate 0.4% among 300,000; AID 2094, 2009; in the data active means activity change below about -75%, passing the limit was not always enough;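 further: luminescence divided by OD600 gain over 9 h not by final OD600 alone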
# Cmpd fluor yeast: counter-screen for efflux pump inhibitors: compound fluorescence | shares compounds with Efflux pump mplx | S. cerevisiae AD/pABC3, flow cytometry | fluorescence ratio to DMSO, % at 10 µM | hit rate 4% among 1,700 | AID 588517;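 active means fluorescence ratio to DMSO above its plate's cutoff, the plate mean ratio plus 5 SD, cut at about 210% in these data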;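 further: unstained yeast with no Nile Red so the signal is compound autofluorescence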
# Mdr1 pump inh: inhibitors of Candida albicans Mdr1 efflux, confirmation, flow cytometry, singleplex, Cherry Pick1 set; shares compounds with Efflux pump mplx; S. cerevisiae AD/CaMDR1, Nile Red efflux; inhibition, % at 10 µM; hit rate 1% among 1,700; AID 588518, 2011; in the data active means inhibition above about 26%;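 further: higher means more Nile Red retained so more efflux inhibition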
# CaCdr2 efflux inh: inhibitors of Candida albicans Cdr2 efflux pump, confirmation, S. cerevisiae AD/CaCDR2, flow cytometry, cherry pick 1, singleplex. AID 588520, 2011. Nile Red retention. hit rate 4% among 1,700. shares compounds with Efflux pump mplx. Nile Red retention ratio vs DMSO, % at 10 µM; in the data active means Nile Red retention ratio vs DMSO above about 190%;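 further: higher ratio means more blocking of Cdr2 efflux of the dye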
# CaCdr1 efflux inh: inhibitors of Candida albicans Cdr1 efflux pump, confirmation, S. cerevisiae AD/CaCDR1, flow cytometry, cherry pick 1, singleplex; hit rate 1% among 1,700; inhibition, % at 10 µM; Nile Red efflux; AID 588522, 2011; shares compounds with Efflux pump mplx;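 active means inhibition above the screen-wide mean plus twice its standard deviation, cut at about 32% in these data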
# A number is an active result; 0 = inactive; - = no result shown.
SMILES,Efflux pump mplx,ATG4B inhibitor,SUMO Mot1 rescue,V-ATPase pHluor,AI-2 QS mod,Cmpd fluor yeast,Mdr1 pump inh,CaCdr2 efflux inh,CaCdr1 efflux inh
CCOC(=O)c1ccc(Nc2cc(C)nc(-c3ccccc3)n2)cc1,30.7,0,0,0,0,0,0,0,0
O=C(COc1ccc2c(c1)oc(=O)c1ccccc12)NCCN1CCOCC1,0,0,0,0,0,-,-,-,-
COc1ccc(OC)c(CNn2c(-c3cccc(C)c3)nc3ccccc3c2=O)c1,0.7,0,0,0,0,0,0,0,0
NC(=O)C1CCN(c2nc(-c3ccccc3F)cs2)CC1,7.5,0,0,0,-,0,0,0,0
CC(C)C(=O)N1CCC2(CC1)Oc1ccc(F)cc1C(=O)C21CC(c2ccc(Cl)cc2)=NO1 (configuration not stated),36.0,0,0,0,0,0,0,0,0
COc1cc2c(cc1OC)C(c1ccccc1)NCC2 (configuration not stated),0,0,0,0,0,-,-,-,-
CCOc1ccc2nc(NC(=O)CCn3cccc3)sc2c1,1.0,0,0,0,0,0,0,0,0
CCOC(=O)c1sc2nc3c(SCC(=O)O)cc(C(=O)c4ccccc4O)cn3c(=O)c2c1C,1.5,0,0,0,0,0,0,0,0
Cc1c(C(=O)N/N=C/c2c(O)ccc3ccccc23)nnn1-c1nonc1N,1.0,0,0,0,0,0,0,0,0
COc1ccc(-c2nc(Cn3c(SCc4cccc(F)c4)nc4ccncc43)c(C)o2)cc1OC,0.5,0,0,0,0,0,0,0,0
N#CCc1nn(-c2ccccc2)c(N)c1C#N,0,0,0,0,0,-,-,-,-
CCCCS(=O)(=O)C(=C1Nc2ccccc2N1)S(=O)(=O)CCCC,0,0,0,0,0,-,-,-,-
CCOc1ccccc1/C=N/NC(=O)c1nnn(-c2nonc2N)c1CN1CCCC1,0,0,0,0,0,-,-,-,-
CCC(NC(=O)C1CCCC1)c1ccccc1 (configuration not stated),0,0,0,0,0,-,-,-,-
O=[N+]([O-])c1ccc(N2N=C(c3ccco3)CC2c2ccccc2)cc1 (configuration not stated),0.5,0,0,0,0,0,0,0,0
COc1ccc(CCNC(=O)c2ccc(-c3cccc([N+](=O)[O-])c3)o2)cc1OC,0,0,0,0,0,-,-,-,-
O=C(c1ccoc1)N1CCC2(CC1)Oc1ccc(Cl)cc1C(=O)C21CC(c2ccc(Cl)cc2)=NO1 (configuration not stated),0,0,0,0,0,0,0,0,0
CCOC(=O)c1cc(C#N)c(SC)nc1-c1ccccc1,0,0,0,0,0,-,-,-,-
CN(C)C(=S)SCC(=O)Nc1ccc(Cl)cc1Cl,15.2,0,0,0,0,0,0,0,0
O=C(O)c1nccnc1C(=O)N1CCN(c2ccccc2)CC1,1.9,0,0,0,0,0,0,0,0
COc1ccc(CNC(=O)c2cccc(NC(=O)c3ccccc3)c2)cc1,0,0,0,0,0,-,-,-,-
Cc1ccc(C2=NN(CC(=O)NCc3ccccn3)C(=O)CC2)cc1,7.6,0,0,0,0,0,0,0,0
Cc1ccc(N(C)S(=O)(=O)c2cccc(C(=O)NCC(c3ccco3)N3CCCC3)c2)cc1 (configuration not stated),0,0,0,0,-,-,-,-,-
CCCCCN(C(=O)CCC(=O)OCc1cccc(F)c1)c1c(N)n(CCCC)c(=O)[nH]c1=O,0,0,0,0,0,-,-,-,-
COc1cc(/C=C2/SC(=S)N(Cc3ccccc3)C2=O)cc(Cl)c1O,0,0,0,0,0,-,-,-,-
SMILES,Efflux pump mplx,ATG4B inhibitor,SUMO Mot1 rescue,V-ATPase pHluor,AI-2 QS mod,Cmpd fluor yeast,Mdr1 pump inh,CaCdr2 efflux inh,CaCdr1 efflux inh
COc1ccc(-c2nc(CN3CCN(Cc4cccc(F)c4)CC3)c(C)o2)cc1,0,0,0,0,0,-,-,-,-
Cc1ccc(-c2c[n+](CC(=O)Nc3ccccc3C)c3n2CCC3)cc1,0,0,0,0,0,0,0,0,0
Cc1nc(-c2ccccc2)sc1C1(C)CC(c2c(Cl)cccc2Cl)=NO1 (configuration not stated),0,0,0,0,0,-,-,-,-
CC/C(C)=N\Nc1nc(-c2cc3cc(OC)ccc3oc2=O)cs1,0,0,0,0,0,-,-,-,-
CCc1ccc(C2c3[nH]c4ccccc4c3CCN2C(=O)c2cc(C)nn2C)cc1 (configuration not stated),0,0,0,0,0,-,-,-,-
COc1ccc2[nH]cc(/C=C/c3cc[n+](C)cc3)c2c1,0,0,0,0,0,418.7,0,0,0
COC(=O)NCc1ccc(S(=O)(=O)N2CCOCC2)cc1,0.5,0,0,0,0,0,0,0,0
Cc1cc(OCc2cc(C(=O)N(C)Cc3ccccn3)no2)cc(C)c1Cl,0,0,0,0,0,0,0,0,0
Cc1ccc(NC(=O)c2cccc(S(=O)(=O)N(C)c3ccccc3)c2)cc1S(=O)(=O)N1CCOCC1,8.0,0,0,0,0,0,0,0,0
COc1ccc(-n2c(Cc3cccn3C)nnc2SCC(=O)Nc2cccc(F)c2)cc1,0,0,0,0,0,0,0,0,0
Cc1cc2nc(SCCOC(=O)Nc3ccccc3)nc(C)c2cc1C,0,0,0,0,0,-,-,-,-
CN(Cc1ccccc1)c1ccc(C(=O)O)cc1[N+](=O)[O-],0,0,0,0,0,-,-,-,-
O=c1c2c3nc4ccccc4nc3n(CC3CCCO3)c2ncn1CCc1ccccc1 (configuration not stated),0,0,0,0,0,-,-,-,-
COc1cc([N+](=O)[O-])c(OC)cc1SCc1n[nH]c(=S)n1-c1ccc(F)cc1,0,0,0,0,0,-,-,-,-
O=C(CC1C[C@H](C(=O)N2CCOCC2)[C@@]2(CCC3CCCC3)c3[nH]c4ccccc4c3CCN2C1=O)NCC12CC3CC(CC(C3)C1)C2 (some centres not stated),1.2,0,0,0,-,0,0,0,0
